Screening data from PubChem.
WT yeast gro inh – growth inhibition of WT strain, primary screen, mitochondrial fusion inhibitor project, WT and mutant strains, chemical genetic. actives 2.1% (n = 190,000). mitochondrial fusion phenotypic screen. inhibition, % at 10 µM; in the data active = inhibition above about 58%; tested in S. cerevisiae
Lmaj promast – Leishmania major promastigote growth inhibition, primary screen | Leishmania major promastigotes, resazurin fluorescence viability | inhibition, % at 10 µM | actives 9% (n = 200,000); in the data active = inhibition above about 50%;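 also: promastigotes grown with compound for 44 hours at 28 °C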
Ins promoter up – insulin promoter activators in MIN6 cells, imaging, high-content screening, mouse beta cells. z-score at 5 µM. actives 0.3% (n = 190,000). MIN6 insulin promoter-GFP reporter; active compounds read high. AID 1625, 2009;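 active = z-score above 3 at 5 µM with at least 500 cells counted in the well; inconclusive = wells under 500 cells, flagged as cytotoxic or low count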
Insulin prom inh – inhibitors of insulin promoter-driven GFP, primary screen, imaging, TRM-6 cells (human fetal islet line), eGFP reporter, cell count | reporter expression induced with tamoxifen | inhibition, % at 2 µM | actives 0.9% (n = 130,000);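 active = inhibition above the mean plus 3 SD, with well images judged a real hit on visual review, cut at about 60% in these data, passing the limit was not always enough; inconclusive = inhibition over the cutoff but images rejected on review; inactive = inhibition not above the cutoff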
Autophagy HCS – autophagy modulators in MEF cells, primary screen, imaging, high-content, MEF GFP-LC3; MEF GFP-LC3 puncta imaging; test concentration mostly 10 µM; calls only at 10 µM (by protocol); actives 0.98% (n = 190,000); AID 463193, 2010;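 active = percentage of spot-positive cells more than 3 SD above its plate mean, without a fluorescence outlier flag or 80% toxicity; inconclusive = no clear call, values can overlap the other calls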;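 also: spot-positive cell cutoff set from DMSO-treated cells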
Active calls of the source: *; i = inactive; ? = inconclusive; · = no result given; + = active, no number. Hits are enriched below; roughly 11% of the tested compounds scored in any of these assays.

SMILES	WT yeast gro inh	Lmaj promast	Ins promoter up	Insulin prom inh	Autophagy HCS
O=C(NNC(=O)C(c1ccccc1)c1ccccc1)c1cccs1	-6	-5	0.21	62	i
O=S(=O)(NCCOCC(F)(F)F)c1ccc2oc3ccccc3c2c1	7	-4	·	-29	i
CCC(C)(C)C1CCC(=NNC(=O)c2ccoc2C)CC1 (stereo unspecified)	18	-4	0.62	-70	i
Cc1ccc(-c2nc(N)sc2-c2ccc(C)cc2)cc1	80*	44	-0.01	·	i
CCN(C(=O)CSc1nnc(-c2cccs2)o1)C1CCS(=O)(=O)C1 (stereo unspecified)	1	4	-0.69	-133	i
CC(C)N(Cc1nc(-c2ccccc2)no1)C(=O)C(Cl)(Cl)Cl	72*	13	0.17	·	i
Cc1ccc(O)c(-c2cc(-c3cccc(F)c3)n[nH]2)c1	·	99*	0.14	-48	i
Cc1ccc(CNC(=O)CSc2nc3c(sc4ccccc43)c(=O)n2CCCN2CCCC2)cc1	7	100*	·	-14	i
O=C(O)c1ccc(/C=N/N2CCN(Cc3ccccc3)CC2)cc1	-6	-2	·	-60	i
Nc1nc(CN2CCN(Cc3ccc4c(c3)OCO4)CC2)nc(Nc2ccccc2)n1	-12	72*	0.74	-27	i
Cc1ccc(N=Nc2c(C)[nH][nH]c2=O)c(C)c1	-6	4	0.01	73*	i
CCCN(CCC)CCCNC(=O)c1cc2c(=O)n(C)c3ccccc3c2n1C	14	51*	0.68	·	i
Fc1ccc(C2CC(c3ccco3)=NN2c2ccccc2)cc1 (stereo unspecified)	19	17	3.5*	·	i
CC(C)(C)C1CCc2c(C(=O)N/N=C/c3cccs3)csc2C1 (stereo unspecified)	56	96*	-0.34	·	i
O=C(NC(=S)N1CCN(c2ccccc2)CC1)c1ccc(S(=O)(=O)N2CCOCC2)cc1	·	·	0.57	·	·
CN1CCN(Cc2c(O)ccc3c(=O)c(Oc4ccccc4Cl)c(C(F)(F)F)oc23)CC1	27	99*	-1.3	·	i
Oc1ccc(N=Cc2ccc(O)c(O)c2)cc1	7	100*	-2.7	-92	i
Cc1nn(C(=O)c2cc3sccc3[nH]2)c(C)c1C	3	-7	0.33	-13	i
C/C(=N\NC1=NCCN1)c1ccccc1	·	·	-0.16	·	·
O=C(Nc1nc(NC(=O)c2ccco2)n(-c2ccccc2)n1)c1ccccc1	8	100*	-1.1	20	i
COc1ccc(C)cc1S(=O)(=O)N(CC(=O)NCc1ccc(Cl)cc1)Cc1ccccc1	49	99*	-0.47	-13	i
COc1ccc(-c2cc(=O)c(C(=O)c3ccc(C)cc3)n[nH]2)cc1	-18	-4	2.1	·	i
O=C(CSc1nnc(-c2cccnc2)n1Cc1ccco1)Nc1nc(-c2ccc(F)cc2)cs1	-4	73*	-0.6	·	i
CCOc1ccc(NS(=O)(=O)c2ccc3c(c2)oc(=O)n3C)cc1	-1	-4	0.82	·	i
O=[N+]([O-])c1ccc(Oc2cccc(Br)c2)c2ccncc12	9	6	0.05	18	+
SMILES	WT yeast gro inh	Lmaj promast	Ins promoter up	Insulin prom inh	Autophagy HCS
CCn1cc(C(=O)OCC(=O)Nc2ccc(S(=O)(=O)N3CCCC3)cc2)c(=O)c2ccc(C)nc21	5	-1	-1.5	42	i
CN(C(=S)NC1CCCCC1)C1(c2ccccc2Cl)CCCCC1=O (stereo unspecified)	39	20	-0.11	·	+
CC(Nc1n[nH]c(=O)[nH]c1=O)C(=O)N/N=C/c1cccs1 (stereo unspecified)	-17	-7	0.14	·	i
Cc1ccc(C(c2c(C)nn(-c3ccccc3)c2N)c2c(C)nn(-c3ccccc3)c2N)cc1	16	95*	0.26	-32	i
Cc1c(C(=O)Oc2cccc3cccnc23)oc2ccccc12	-5	98*	0.56	·	i
CCCNC(=O)Cn1c(=O)/c(=C\c2ccc(-c3ccc([N+](=O)[O-])cc3)o2)s/c1=C\C(=O)C(C)(C)C	8	73*	·	-270	?
Cc1nnc(SCC(=O)NCc2ccc3c(c2)OCO3)s1	-12	-2	-0.44	19	i
Cc1ccc(OCC(=O)Nc2ccc3c(c2)OCCO3)cc1C	9	1	-0.97	38	i
Cc1c(N=NC2=C(O)CC(C)(C)CC2=O)c(=O)n(-c2ccccc2)n1C	0	31	-0.27	38	i
CC(=O)Nc1ccc(S(=O)(=O)N2CCN(C(C)CCc3ccccc3)CC2)cc1 (stereo unspecified)	7	86*	-1.1	-26	i
CC(C)CNC(=O)Nc1ccc(F)c(Cl)c1	-2	34	0.28	16	i
COC(=O)/C(=C/c1ccco1)NC(=O)c1ccccc1	-6	2	0.17	-3	i
COc1cccc2cc(C(=O)OCC(=O)NCc3ccc4c(c3)OCO4)c(=O)oc12	·	·	-0.03	·	·
COc1cc2c(cc1OC)C(C(=O)NC1CC1)C1c3ccccc3CCN1C2=O (stereo unspecified)	21	-6	·	·	·
CN(Cc1ccccc1)CC(O)COc1ccc(CNCCCOc2cccnc2)cc1 (stereo unspecified)	1	91*	-0.05	·	i
COC(=O)C(NC(C)=O)(Nc1ccc(C)cn1)C(F)(F)F (stereo unspecified)	·	·	0.08	·	·
O=C(c1ccccc1)N1CCN2C(=O)c3ccccc3C12c1ccc(Cl)cc1 (stereo unspecified)	-9	76*	-1.1	-71	+
CCC(=O)Nc1nc2ccccc2n1Cc1ccccc1Cl	·	·	-0.14	·	·
CCNC(=O)N1c2ccc(OCC)cc2C(C)=CC1(C)C	12	11	-0.7	-286	i
O=[N+]([O-])c1nn(-c2ccc3c(c2)OCCO3)n(O)c1=NCc1ccc(F)cc1	7	97*	0.71	7	i
CN1CCN(c2nc3c(c(=O)n(C)c(=O)n3C)n2Cc2cccc3ccccc23)CC1	-41	19	0.07	-43	i
O=C(NC1CCCCC1)c1ccc(CS(=O)(=O)Cc2ccccc2F)o1	2	3	·	-9	i
Cc1nc(NCC2CCCO2)c2oc3ccccc3c2n1 (stereo unspecified)	5	3	-0.62	70	i
COc1cc2nc(NC(=O)c3ccc(Cl)cc3)[nH]c(=O)c2cc1OC	-21	60*	-1.4	34	i
C=CCN(C(=O)CSC1=NC(=O)CN1C(C)=O)c1nc(C)c(-c2ccccc2)s1	7	89*	-1.1	·	i
CSc1nc(S(=O)(=O)c2ccc(C)cc2)c(Cl)s1	8	2	-0.21	·	i
N#Cc1cc(C(=O)Cc2ccccc2)c[nH]1	-3	-4	-0.6	·	i
Cc1ccsc1CN1CC(=O)N(c2c(C)cccc2C)C1=S	27	53*	-0.15	-33	i
